# Where “and” joins values, the source holds several entries; their conditions need not be identical. Equal entries are not always repeated. Unmarked numbers belong to inactive results. Records with an inconclusive call do not appear. A call without a number means that no potency is given here. Calls of active or inactive are those of the source. Unless noted, the call rests on the fitted dose curve; in most records, active means well fitted curve in the direction sought with a large enough effect; inconclusive means small, poorly fitted or top-dose-only effect, or another doubt; inactive means no such curve, though single readings can be large; an effect the other way counts as inactive or inconclusive.
# How the values were obtained:
# Es-2 = test: Primary qHTS to identify gynecologic anti-cancer compounds using libraries of approved drugs and bioactive compounds (AID 1345084); conditions: Gynecologic cancer cell panel viability, ATPlite luminescence, 48 h; series mostly up to 57.5 µM; further: nearly all actives have a fitted effect of over 55% in size; further: potency means the concentration at half of the fitted maximal effect
# Summary of the method: (§1)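 Cells, 1,000 per well, plated 16 h, then exposed 48 h at 37 C to compounds. Viability by ATPlite luminescence after 15 min at room temperature.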
# HeLa = test: as above; conditions: Gynecologic cancer cell panel viability, ATPlite luminescence, 48 h; series mostly up to 57.5 µM
# Summary of the method: as §1
# Hek293T = test: as above; conditions: Gynecologic cancer cell panel viability, ATPlite luminescence, 48 h, control line for the selectivity index; series mostly up to 57.5 µM
# Summary of the method: as §1
# JEG-3 = test: as above; conditions: Gynecologic cancer cell panel viability, ATPlite luminescence, 48 h; series mostly up to 57.5 µM
# Summary of the method: as §1
# PA-1 = test: as above; conditions: Gynecologic cancer cell panel viability, ATPlite luminescence, 48 h; series mostly up to 57.5 µM
# Summary of the method: as §1
# Tov-21-G = test: as above; conditions: Gynecologic cancer cell panel viability, ATPlite luminescence, 48 h; series mostly up to 57.5 µM
# Summary of the method: as §1
# Tov112D = test: as above; conditions: Gynecologic cancer cell panel viability, ATPlite luminescence, 48 h; series mostly up to 57.5 µM
# Summary of the method: as §1
# [1] = Drug repurposing screens with cells derived from glioblastoma tumor samples (AID 1345199); conditions: GBM patient neurospheres viability, ATP luminescence, 48 h; further: nearly all actives have a fitted effect of over 40% in size; further: potency means the concentration at half of the fitted maximal effect
# Summary of the method: (§2)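 Primary testing used CD133+ neurospheres from four GBM patients, seven concentrations, 48 h exposure and ATP-based viability; confirmation added three slower-growing patient lines.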
# [2] = qHTS assay for small molecule activators of the human pregnane X receptor (PXR) signaling pathway (AID 720659; call rule not given here)
# CAOV3 = test: Primary qHTS to identify gynecologic anti-cancer compounds using libraries of approved drugs and bioactive compounds (AID 1345084); conditions: Gynecologic cancer cell panel viability, ATPlite luminescence, 48 h; series mostly up to 57.5 µM; further: nearly all actives have a fitted effect of over 55% in size; further: potency means the concentration at half of the fitted maximal effect
# Summary of the method: as §1
# OV90 = test: as above; conditions: Gynecologic cancer cell panel viability, ATPlite luminescence, 48 h; series mostly up to 57.5 µM
# Summary of the method: as §1
# SKOV3 = test: as above; conditions: Gynecologic cancer cell panel viability, ATPlite luminescence, 48 h; series mostly up to 57.5 µM
# Summary of the method: as §1
# astro = test: Drug repurposing screens with cells derived from glioblastoma tumor samples (AID 1345199); conditions: viability, ATP luminescence, 48 h; series mostly up to 45.9 µM; further: nearly all actives have a fitted effect of over 40% in size; further: potency means the concentration at half of the fitted maximal effect
# Summary of the method: as §2
# CASKI = test: Primary qHTS to identify gynecologic anti-cancer compounds using libraries of approved drugs and bioactive compounds (AID 1345084); conditions: Gynecologic cancer cell panel viability, ATPlite luminescence, 48 h; series mostly up to 57.5 µM; further: nearly all actives have a fitted effect of over 55% in size; further: potency means the concentration at half of the fitted maximal effect
# Summary of the method: as §1
# [3] = target: Nuclear receptor subfamily 1 group I member 2 (Rattus norvegicus) (UniProt Q9R1A7); test: qHTS assay for small molecule activators of the rat pregnane X receptor (rPXR) signaling pathway (AID 651751; call rule not given here); conditions: rPXR reporter cells, luciferase (One-Glo), 24 h
# Sequence of Nuclear receptor subfamily 1 group I member 2 (Rattus norvegicus) (Q9R1A7 whole entry, looked up): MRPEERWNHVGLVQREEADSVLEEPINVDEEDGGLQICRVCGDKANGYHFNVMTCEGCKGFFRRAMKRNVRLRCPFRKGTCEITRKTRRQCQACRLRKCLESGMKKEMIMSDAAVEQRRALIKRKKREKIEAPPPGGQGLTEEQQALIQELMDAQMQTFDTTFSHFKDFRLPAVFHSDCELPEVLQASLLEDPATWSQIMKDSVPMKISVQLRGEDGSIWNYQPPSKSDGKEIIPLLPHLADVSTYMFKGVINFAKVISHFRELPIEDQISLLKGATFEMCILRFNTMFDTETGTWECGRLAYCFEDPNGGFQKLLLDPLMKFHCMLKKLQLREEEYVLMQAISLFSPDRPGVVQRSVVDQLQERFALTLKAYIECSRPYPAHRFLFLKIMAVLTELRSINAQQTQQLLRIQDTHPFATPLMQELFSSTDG
# [4] = qHTS assay to identify inhibitors of the type 1 interferon - major histocompatibility complex class I in skeletal muscle: Counter screen cell viability and HiBit confirmation (AID 1347412); conditions: iHSKM muscle cells + IFN-b, HiBiT or CellTiter-Glo, 24 h; Potency: HiBiT; Viability, at 45.9 µM (top of the series); further: nearly all actives have a fitted effect of over 60% in size; further: potency means the concentration at half of the fitted maximal effect
# Summary of the method: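 Myoblasts (C25cl48, HLA-B HiBiT) seeded in medium without dexamethasone, IFN-b 4 ng/ml added except unstimulated columns; 1 hr later compounds pinned (12-pt 1:3, top 46 uM final). Incubated 24 hrs, lysed 10 min, luminescence measured.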
# [5] = at 45.9 µM (top of the series), tumour line B
# [6] = at 45.9 µM (top of the series), tumour line D
# [7] = at 46 µM (top of the series), tumour line A
smiles,measurement,setting,value
O=c1[nH]c2ccccc2n1C1CCN(CCCC(c2ccc(F)cc2)c2ccc(F)cc2)CC1,Potency,Es-2,inactive
same,Potency,HeLa,inactive
same,Potency,Hek293T,inactive
same,Potency,JEG-3,inactive
same,Potency,PA-1,inactive
same,Potency,Tov-21-G,inactive
same,Potency,Tov112D,inactive
same,Potency,[1]; tumour line A,2.82 µM (active)
same,Potency,[1]; tumour line B,8.91 µM (active)
same,Potency,[1]; tumour line D,5.62 µM (active)
same,outcome,[2],inactive
COc1ccc(Cc2nccc3cc(OC)c(OC)cc23)cc1OC,Potency,CAOV3,inactive
same,Potency,OV90,11.2 µM (active)
same,Potency,SKOV3,25.1 µM (active)
same,Potency,Tov-21-G,inactive
same,Potency,Tov112D,inactive
same,Potency,astro,10 µM (active)
FC(F)(F)c1cccc(C2=CCN(CCc3ccc4ccccc4c3)CC2)c1,Potency,CAOV3,inactive
same,Potency,CASKI,inactive
same,Potency,Es-2,inactive
same,Potency,HeLa,inactive
same,Potency,Hek293T,inactive
same,Potency,OV90,inactive
same,Potency,PA-1,inactive
same,Potency,Tov-21-G,inactive
same,Potency,Tov112D,inactive
N[C@@H]1C[C@H]1c1ccccc1,Potency,CAOV3,inactive
same,Potency,Es-2,inactive
same,Potency,HeLa,inactive
same,Potency,Hek293T,inactive
same,Potency,JEG-3,inactive
same,Potency,OV90,inactive
same,Potency,PA-1,inactive
same,Potency,SKOV3,inactive
same,Potency,Tov-21-G,inactive
same,Potency,Tov112D,inactive
same,"activity, negative = cell killing",[1]; [5],-7.72%
same,"activity, negative = cell killing",[1]; [6],-6.02%
CNC(=O)c1ccc(N2C(=S)N(c3ccc(C#N)c(C(F)(F)F)c3)C(=O)C23CCC3)cc1F,Potency,CAOV3,inactive
same,Potency,CASKI,inactive
same,Potency,Es-2,inactive
same,Potency,HeLa,inactive
same,Potency,OV90,inactive
same,Potency,PA-1,inactive
same,Potency,SKOV3,inactive
same,Potency,Tov-21-G,inactive
same,Potency,Tov112D,inactive
CC(C)CC(N(C)C)C1(c2ccc(Cl)cc2)CCC1 (stereo not drawn),Potency,CAOV3,inactive
same,Potency,Es-2,inactive
same,Potency,HeLa,inactive
same,Potency,Hek293T,inactive
same,Potency,JEG-3,inactive
same,Potency,OV90,inactive
same,Potency,PA-1,inactive
same,Potency,Tov-21-G,inactive
same,Potency,Tov112D,inactive
same,"activity, negative = cell killing",[1]; [5],-27.3%
same,"activity, negative = cell killing",[1]; [6],-16.7%
same,"activity, negative = cell killing",[1]; [7],-28.1%
same,Potency,astro,inactive
CO[C@]12CC[C@@]3(C[C@@H]1[C@](C)(O)C(C)(C)C)[C@@H]1Cc4ccc(O)c5c4[C@@]3(CCN1CC1CC1)[C@H]2O5,Potency,JEG-3,inactive
same,Potency,astro,31.6 µM (active)
Clc1ccc(COC(Cn2ccnc2)c2ccc(Cl)cc2Cl)cc1 (stereo not drawn),Potency,Hek293T,inactive
same,Potency,OV90,17.8 µM (active)
same,Potency,SKOV3,28.2 µM (active)
same,Potency,[1]; tumour line A,2.24 µM (active)
same,Potency,[1]; tumour line D,12.6 µM (active)
C=C(C)[C@H]1Cc2c(ccc3c2O[C@@H]2COc4cc(OC)c(OC)cc4[C@@H]2C3=O)O1,Potency,CASKI,1.26 µM (active)
same,Potency,Hek293T,891 nM (active)
same,Potency,PA-1,1.26 µM (active)
same,Potency,SKOV3,0.282 µM (active)
same,Potency,Tov-21-G,3.98 µM (active)
same,Potency,Tov112D,1.78 µM (active)
same,max response,[3],-14.4%
COc1ccc(C(=O)c2c(C)n(CCN3CCOCC3)c3ccccc23)cc1,Potency,CASKI,inactive
same,Potency,Es-2,inactive
same,Potency,HeLa,inactive
same,Potency,Hek293T,inactive
same,Potency,JEG-3,inactive
same,Potency,OV90,inactive
same,Potency,PA-1,inactive
same,Potency,Tov-21-G,inactive
same,Potency,Tov112D,inactive
same,"activity, negative = cell killing",[1]; [5],-14.8%
same,"activity, negative = cell killing",[1]; [6],-16%
CNC(=O)N1N=C(c2ccc(N)cc2)c2cc3c(cc2CC1C)OCO3 (stereo not drawn),Potency,Es-2,inactive
same,Potency,PA-1,inactive
same,Potency,Tov-21-G,inactive
CCC(=O)C(CC(C)N(C)C)(c1ccccc1)c1ccccc1 (stereo not drawn),Potency,Es-2,inactive
same,Potency,HeLa,inactive
same,Potency,Hek293T,inactive
same,Potency,PA-1,inactive
same,Potency,Tov-21-G,inactive
same,Potency,Tov112D,inactive
C[C@H]1O[C@@H](O[C@H]2[C@@H](O)C[C@H](O[C@H]3[C@@H](O)C[C@H](O[C@H]4CC[C@@]5(C)[C@H](CC[C@@H]6[C@@H]5CC[C@]5(C)[C@@H](C7=CC(=O)OC7)CC[C@]65O)C4)O[C@@H]3C)O[C@@H]2C)C[C@H](O)[C@@H]1O,Potency,CAOV3,316 nM (active) and 282 nM (active)
same,Potency,CASKI,398 nM (active) and 794 nM (active)
same,Potency,Es-2,282 nM (active) and 100 nM (active)
same,Potency,HeLa,282 nM (active) and 89.1 nM (active)
same,Potency,Hek293T,282 nM (active) and 224 nM (active)
same,Potency,OV90,0.708 µM (active)
same,Potency,PA-1,282 nM (active) and 126 nM (active)
same,Potency,SKOV3,251 nM (active) and 112 nM (active)
same,Potency,Tov-21-G,112 nM (active) and 100 nM (active)
same,Potency,Tov112D,0.0891 µM (active)
same,Potency,[4],0.0497 µM (active)
same,max response,[3],-1.87%
same,outcome,[2],inactive
Cc1sc2c(c1C)C(c1ccc(Cl)cc1)=N[C@@H](CC(=O)OC(C)(C)C)c1nnc(C)n1-2,Potency,[4],inactive
C#CCOC(C(=O)OCCN(C)C)(c1ccccc1)c1ccccc1,Potency,CAOV3,inactive
same,Potency,CASKI,inactive
same,Potency,Es-2,inactive
same,Potency,HeLa,inactive
same,Potency,Hek293T,inactive
same,Potency,OV90,inactive
same,Potency,PA-1,inactive
same,Potency,Tov-21-G,inactive
same,Potency,Tov112D,inactive
same,"activity, negative = cell killing",[1]; [5],3.88%
same,"activity, negative = cell killing",[1]; [6],1.28%
CC[C@@H](CO)NC(=O)[C@@H]1C=C2c3cccc4[nH]cc(c34)C[C@H]2N(C)C1,Potency,CAOV3,inactive
same,Potency,CASKI,inactive
same,Potency,Es-2,inactive
same,Potency,HeLa,inactive
same,Potency,Hek293T,inactive
same,Potency,OV90,inactive
same,Potency,PA-1,inactive
same,Potency,Tov-21-G,inactive
same,Potency,Tov112D,inactive
same,"activity, negative = cell killing",[1]; [7],16.5%
CC(=O)Nc1cc([As](=O)(O)O)ccc1O,Potency,CAOV3,inactive
same,Potency,CASKI,inactive
same,Potency,Es-2,inactive
same,Potency,HeLa,inactive
same,Potency,JEG-3,inactive
same,Potency,OV90,inactive
same,Potency,PA-1,inactive
same,Potency,SKOV3,inactive
same,Potency,Tov-21-G,inactive
same,Potency,Tov112D,inactive
same,"activity, negative = cell killing",[1]; [5],-26.4%
same,"activity, negative = cell killing",[1]; [6],-5.27%
same,Potency,astro,inactive
Cc1cc(SCc2sc(-c3ccc(C(F)(F)F)c(F)c3)nc2C)ccc1OCC(=O)O,Potency,CAOV3,inactive
same,Potency,CASKI,inactive
same,Potency,Es-2,inactive
same,Potency,HeLa,inactive
same,Potency,Hek293T,inactive
same,Potency,OV90,inactive
same,Potency,PA-1,inactive
same,Potency,Tov-21-G,inactive
same,Potency,Tov112D,inactive
same,max response,[3],13%
CC[N+]1(C)CCCC(OC(=O)C(O)(c2ccccc2)c2ccccc2)C1 (stereo not drawn),Potency,CAOV3,inactive
same,Potency,CASKI,inactive
same,Potency,Es-2,inactive
same,Potency,HeLa,inactive
same,Potency,Hek293T,inactive
same,Potency,PA-1,inactive
same,Potency,SKOV3,inactive
same,Potency,Tov-21-G,inactive
same,Potency,Tov112D,inactive
same,"activity, negative = cell killing",[1]; [5],-10.4%
same,"activity, negative = cell killing",[1]; [6],-8.99%
COc1ccc2c(c1OC)CN1CCc3cc4c(cc3C1C2)OCO4 (stereo not drawn),Potency,CAOV3,inactive
same,Potency,Es-2,inactive
same,Potency,HeLa,inactive
same,Potency,JEG-3,inactive
same,Potency,SKOV3,inactive
same,Potency,Tov-21-G,inactive
same,Potency,Tov112D,inactive
CCC(COC(=O)c1cc(OC)c(OC)c(OC)c1)(c1ccccc1)N(C)C (stereo not drawn),Potency,CAOV3,inactive
same,Potency,CASKI,inactive
same,Potency,Es-2,inactive
same,Potency,HeLa,inactive
same,Potency,JEG-3,inactive
same,Potency,OV90,inactive
same,Potency,PA-1,inactive
same,Potency,Tov-21-G,inactive
same,Potency,Tov112D,inactive
same,Potency,astro,inactive
N#CC(C#N)=Cc1ccc(O)c(O)c1,Potency,CAOV3,inactive
same,Potency,CASKI,inactive
same,Potency,Es-2,inactive
same,Potency,HeLa,inactive
same,Potency,Hek293T,inactive
same,Potency,OV90,inactive
same,Potency,SKOV3,inactive
same,Potency,Tov112D,inactive
